# Laboratory results taken from PubChem BioAssay (NCI).
# The panel holds about 83,000 compounds, 20% with a hit somewhere; the sample as a whole holds those more often.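 48-hour exposure, single concentration, 96-well plates; percent growth endpoint where 0 means no net growth. Active: below 10.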 Active and inactive are the calls of the source.
# Tested on: HL-60(TB) leukemia
# Test: NCI-60 one-dose screen, 48 h (100 = growth as untreated, 0 = no growth, -100 = all killed)
# Conditions: 10 µM unless noted
row,SMILES,growth
1,C/C(=N\NC(=O)CSc1nc2ccccc2c(=O)n1CCc1ccc(S(N)(=O)=O)cc1)c1ccccn1,33.8% (inactive)
2,COc1cc(C(=O)N(C(C)C)C2CCCCC2)cc(OC)c1OC,96.7% (inactive)
3,COc1ccc2nc3cc(Cl)ccc3c(Nc3ccc(O)c(CN4CCCC4)c3)c2c1,-51% (active)
4,CCCCC[C@H](O)C/C=C1/C(=O)C=C[C@@H]1C/C=C\CCCC(=O)O,90.7% (inactive)
5,O=C(/C=C/c1ccccc1)c1ccc2ccccc2c1,56.1% (inactive)
6,CC(=O)c1cc2c(cc1F)C(C)(C)CCC2(C)C,86.3% (inactive)
7,Nc1cccc(-c2nc3sccn3c2-c2ccnc(NCCCNS(=O)(=O)c3ccc(C(F)(F)F)cc3)n2)c1,-18.5% (active)
8,CCCCC(CC)CN=C(N)NC(N)=NCCCCCCN=C(N)NC(N)=NCC(CC)CCCC (stereo not given),-76.8% (active)
9,CSc1nn2c(-c3ccc4ccccc4c3)ccnc2c1C#N,14.1% (inactive)
10,COc1ccc(-c2cc(/C=C3\C(=O)Nc4ccc(Cl)cc43)[nH]n2)cc1OC,60.2% (inactive)
11,CCOC(=O)c1c(C)nc2c(c1N)/C(=C/c1cccs1)C(=O)N2Cc1ccccc1,60.4% (inactive)
12,Cc1cc(N2CCN(c3ccnc4cc(Cl)ccc34)CC2)nc(NC2CCCCC2)n1,-54.1% (active)
13,COc1ccc(/C=C(\C#N)n2nc3cccc(F)c3n2)cc1,82% (inactive)
14,CCOC(=O)c1c(C=O)nc2ccccc2c1/C=C/c1ccc(Cl)cc1,69.7% (inactive)
15,CCCCOCC(=O)NC(NP(=O)(N(C)C)N(C)C)C(Cl)(Cl)Cl (stereo not given),100% (inactive)
16,CCCCCn1c(=N)n(CC(O)COc2cccc(C)c2)c2ccccc21 (stereo not given),2.51% (active)
17,C#CCOc1cccc(Nc2ncnc3ccc(NC(=O)C=C)cc23)c1,29.3% (inactive)
18,Cn1cc(-c2nc(-c3c[nH]c4ncc(F)cc34)cs2)c2cccnc21,103% (inactive)
19,CNC(=O)c1cc(COc2nnc(Nc3ccc(Cl)cc3)c3ccoc23)ccn1,120% (inactive)
20,O=C(NS(=O)(=O)c1ccccc1)n1cc(-c2ccncc2)c(-c2ccc(Cl)c(O)c2)n1,94% (inactive)

row,SMILES,growth
1,Clc1ccc(C2CC(c3cccc(Nc4ccncc4)c3)=NN2c2cc(Cl)cc(Cl)c2)cc1 (stereo not given),24.8% (inactive)
2,C[C@@H](C[C@H](CCOCc1cccnc1)c1ccccc1)c1cc2ccccc2o1,98% (inactive)
3,O=C(O)c1ccc2nc(-c3ccc(OCCCCCOc4ccc(-c5nc6ccc(C(=O)O)cc6[nH]5)cc4)cc3)[nH]c2c1,108% (inactive)
4,COc1cc2nc(-c3ccc(C(F)(F)F)cc3)cc(OCCN3CCCCC3)c2cc1OC,58.6% (inactive)
5,C(=C1c2ccccc2-c2ccccc21)c1ccncc1,9.03% (active)
6,COc1cc(NS(=O)(=O)C(C)C)cc(-c2cc(-c3ccc(N4CCNCC4)cc3)cnc2N)c1,78.3% (inactive)
7,COc1ccc(CN2c3ccccc3Sc3ccccc32)c(F)c1,-27% (active)
8,O=C1C=C(OCC=C(Cl)Cl)C(=O)c2ccccc21,-1.08% (active)
9,COc1cc(-c2nc3ccccc3[nH]2)ccc1OCC(=O)N=Nc1c(O)[nH]c2ccc(Cl)cc12,-30.8% (active)
10,COc1cc(C2CC(=O)Nc3c2cnn3Cc2ccco2)cc2c1OCCO2 (stereo not given),25.6% (inactive)
11,Cc1cc(C)c2c(Nc3ncnc4c3sc3nc(C)cc(C)c34)n[nH]c2n1,99% (inactive)
12,O=[N+]([O-])c1cccc(C2CC(c3ccccc3)=Nc3ccccc3S2)c1 (stereo not given),84.7% (inactive)
13,COc1ccc(CCNC2=CC(=O)CCC2)cc1OC,69.4% (inactive)
14,COc1cc2c(cc1O)CC[C@@H]1C2CC[C@@]2(C)C1CC[C@@H]2O (stereo not given in full),-3.13% (active)
15,O=C1CCC2=C3C4CCCCC4C(=O)C4CCCC(OC2C1)C34 (stereo not given),-17.1% (active)
16,COC(=O)[C@H](Cc1cn(C)cn1)NC(=O)[C@H](Cc1c[nH]c2ccccc12)NC(=O)Nc1cc(C(F)(F)F)cc(C(F)(F)F)c1,-54.5% [100 µM] (active)
17,CCOC(=O)Nc1ccc2c(c1)/C(=N\NC(=S)NC)c1ccccc1-2,103% (inactive)
18,CC(C)(C)c1ccc2oc(=O)n(SC(Cl)(Cl)Cl)c2c1,70.2% (inactive)
19,CC(=O)CCC(=O)OCc1cc(=O)c(O)co1,95% (inactive)
20,C#CCOc1ccc2ncnc(Nc3cccc(NC(=O)CCl)c3)c2c1,63.7% (inactive)
